Screening results as filed in PubChem BioAssay.
In the library only some 9.2% were active in any assay of this set; here they are far more common.
FLuc counter: firefly luciferase modulation, counter-screen for miR-21 project; purified FLuc, Km substrates, luminescence inhibition; Potency, µM (top dose mostly 57.5 µM), for the others: top-dose activity change, negative = inhibition, actives largely listed as inhibitors; 360,000 tested, 6.9% active;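 further: plate controls were vehicle for no effect and reference inhibitor for full effect; nearly all actives have a fitted effect of over 55% in size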
Target sequence (P08659 whole entry, looked up): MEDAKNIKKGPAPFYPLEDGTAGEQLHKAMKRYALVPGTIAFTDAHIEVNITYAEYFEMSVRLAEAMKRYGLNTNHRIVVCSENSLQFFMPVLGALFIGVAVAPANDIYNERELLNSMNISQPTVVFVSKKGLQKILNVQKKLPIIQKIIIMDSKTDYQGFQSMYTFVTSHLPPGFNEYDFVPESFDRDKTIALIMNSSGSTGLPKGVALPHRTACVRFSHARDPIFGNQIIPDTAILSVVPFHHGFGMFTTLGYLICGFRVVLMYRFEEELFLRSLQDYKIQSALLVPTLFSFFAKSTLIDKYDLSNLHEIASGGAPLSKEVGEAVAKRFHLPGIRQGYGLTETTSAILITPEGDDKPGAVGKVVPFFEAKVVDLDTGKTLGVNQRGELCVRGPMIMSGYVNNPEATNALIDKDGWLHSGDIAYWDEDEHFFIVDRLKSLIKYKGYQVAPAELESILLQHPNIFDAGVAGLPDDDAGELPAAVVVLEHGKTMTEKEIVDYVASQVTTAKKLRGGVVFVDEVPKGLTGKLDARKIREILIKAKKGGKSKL
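Purified P. pyralis luciferase, 10 nM final, with Km-level 10 uM D-luciferin and 10 uM ATP in 50 mM Tris acetate pH 7.5, 10 mM Mg acetate, 0.01% Tween-20, 0.05% BSA; 6-point qHTS titration about 60 µM downward; luminescence read.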
ELG1 repair inh: ELG1-dependent DNA repair inhibition | Potency, µM (titrated, usually from 46.1 µM), for the others: at the top dose activity change, negative = inhibition, actives largely listed as inhibitors | 330,000 tested, 2.3% active | HEK293T ELG1-luciferase reporter, luminescence, 16 h; DNA damage induced by 5-fluorouridine; further: on the % scale 0 is the no-effect control and ±100 the full control effect; nearly all actives have a fitted effect of over 55% in size
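Luminescence from the luciferase reporter, measured 30 min after ONE-Glo reagent at room temperature, was the read-out. Beforehand, 2,000 cells per well were exposed for 16 hr at 37 °C to 5-fluorouridine together with compound or vehicle.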
Rab9 prom act: Rab9 promoter activation | Huh7 Rab9 promoter-luciferase reporter, luminescence, 24 h | Potency, µM (titrated, usually from 9.22 µM), for inactives: at the top dose activation, negative = inhibition, hits mostly activators | 320,000 tested, 2.8% active; further: % of control where 0% means no effect; nearly all actives have a fitted effect of over 60% in size
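Cells were plated at 1500 per well in reduced-serum medium with 10% FBS and left 2 h. Compound in DMSO was then added for 24 h at 37 °C. Reporter signal was read by luminescence after 10 min with luciferase detection reagent.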
NPC1 promoter act: NPC1 promoter activation; Huh7 NPC1 promoter luciferase reporter, 24 h; Potency, µM (top dose mostly 9.22 µM), without a hit: top-dose activation, most hits filed as activators; 320,000 tested, 2.4% active; AID 485313; further: % of control where 0% means no effect; nearly all actives have a fitted effect of over 60% in size
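In 1536-well qHTS, Huh7 cells harboring an NPC1 promoter–luciferase construct received compound for 24 h; activation was quantified by luminescence following luciferase reagent addition.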
SMN2 splice enh: SMN2 splice variant enhancement; HEK293 SMN2-luciferase splicing reporter, luminescence, 30-36 h; Potency, µM (titrated, usually from 46.1 µM), for inactives: at the highest dose activity change, positive = activation, usual class: activators; 210,000 tested, 2.8% active; AID 1458; further: % of control where 0% means no effect; nearly all actives have a fitted effect of over 55% in size
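qHTS luciferase splicing reporter: luminescence rises when SMN2 exon 7 is included in transfected HEK293 cells. Compound exposure lasted 30-36 h at 37C, with 4.5 mM final sodium butyrate as control, followed by a ONE-Glo read.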
ELG1 genotox: inducers of genotoxicity in HEK293T ELG1-luciferase cells. HEK293T ELG1-luciferase reporter, luminescence, 16 h. Potency, µM (series often up to 46 µM), for inactives: at the top dose activity change, positive = activation, actives largely listed as activators. 330,000 tested, 1.3% active. AID 504466; further: % of control where 0% means no effect; nearly all actives have a fitted effect of over 60% in size
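Step 1: seed 2,000 HEK293T ELG1-luciferase cells per well. Step 2: add compound or DMSO, incubate 16 hr at 37 °C. Step 3: ONE-Glo, 30 min at room temperature, read luminescence.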
ELG1-Luc inh: confirmation of human ELG1-dependent DNA repair inhibitors; AID 624248; Potency, µM (titrated, usually from 46.1 µM), for the others: at the top dose activity change, negative = inhibition, hits mostly inhibitors; 670 tested, 68% active; HEK293T ELG1-luciferase levels, luminescence; cells co-treated with 5-fluorouridine; shares compounds with ELG1 repair inh; further: on the % scale 0 is the no-effect control and ±100 the full control effect; nearly all actives have a fitted effect of over 55% in size
ELG1 MMS Luc: inhibits ELG1-dependent repair under MMS stimulation in HEK293T cells; Potency, µM (titrated, usually from 46.1 µM), without a hit: top-dose activity change, negative = inhibition, hits mostly inhibitors; HEK293T luciferase-tagged ELG1 level, MMS stimulated; 670 tested, 53% active; AID 624249; shares compounds with ELG1 repair inh; further: on the % scale 0 is the no-effect control and ±100 the full control effect; nearly all actives have a fitted effect of over 60% in size
ELG1 5-FU: confirmation of ELG1 repair inhibitors: viability with 5FU. shares compounds with ELG1 repair inh. cell viability with 5-FU, ELG1-dependent repair. Potency, µM (highest dose often 46.1 µM), for the others: at the top dose activity change, negative = viability loss, actives largely listed as cytotoxic. 670 tested, under 10 active. AID 624250;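 further: ELG1-luc HEK293T cells cotreated with 5-fluorouridine at 10 µM final; viability measured 16 h after compound addition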
ELG1 MMS viab: confirmation of ELG1 repair inhibitors: viability with MMS; AID 624251; 670 tested, 33% active; Cell viability with MMS, ELG1-dependent DNA repair; shares compounds with ELG1 repair inh; Potency, µM (highest dose often 46.1 µM), without a hit: at the top dose activity change, negative = viability loss, actives largely listed as cytotoxic;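 further: ELG1-luc HEK293T cells co-treated with 10 µM MMS; viability read 16 h after compound addition; on the % scale 0 is the no-effect control and ±100 the full control effect; nearly all actives have a fitted effect of over 60% in size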
ELG1 unstim viab: counter-screen for ELG1 repair inhibitors: unstimulated cell viability | 900 tested, 8% active | Potency, µM (top dose mostly 45.9 µM), for inactives: at the highest dose activity change, negative = loss of viability, hits mostly cytotoxic | cell viability counter-screen, unstimulated, luminescence | AID 624252 | shares compounds with ELG1 repair inh;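 further: compound exposure lasted 16 hours before reading; on the % scale 0 is the no-effect control and ±100 the full control effect; nearly all actives have a fitted effect of over 55% in size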
* hit, by the source's call; ? = inconclusive; . = no result given; [ ] = another dose, or the depositor's remark. The call rests on the fitted dose curve; in most records, active means well fitted curve in the direction sought with a large enough effect; inconclusive means small, poorly fitted or top-dose-only effect, or another doubt; inactive means no such curve, though single readings can be large; an effect the other way counts as inactive or inconclusive. Potency means the concentration at half of the fitted maximal effect.

SMILES	FLuc counter	ELG1 repair inh	Rab9 prom act	NPC1 promoter act	SMN2 splice enh	ELG1 genotox	ELG1-Luc inh	ELG1 MMS Luc	ELG1 5-FU	ELG1 MMS viab	ELG1 unstim viab
Cc1nn(-c2ccccc2)c(C)c1C(=O)OCC(=O)c1c(N)n(CC(C)C)c(=O)n(C)c1=O	1%	3.3µM*	-25%	-11%	-65%	-20%	4µM*	0.79µM*	?	1.3µM*	?
CCOC(=O)C1CCN(C(=O)COC(=O)c2ccc(Br)o2)CC1	3%	-2%	1%	10%	-8%	-2%	.	.	.	.	.
NC(=O)CC(NC(=O)Cc1cccc2ccccc12)c1ccc(N2CCC(N3CCCC3)CC2)c([N+](=O)[O-])c1 (centres undefined)	2%	2%	-5%	-2%	.	2%	.	.	.	.	.
Cc1ccccc1C(=O)N1CCc2cc(-c3nc(NC(=O)Cc4ccc5c(c4)OCO5)sc3C)ccc21	2%	?	-20%	-23%	-64%	0%	.	.	.	.	.
CSc1nc(N)nc2c1ncn2CC(=O)N1CCN(Cc2c(C)cc(C)cc2C)CC1	.	2.3µM*	.	.	.	-2%	?	0.71µM*	2%	1.3µM*	?
CC(C)c1ccc(NC(=O)N2CCCC2C(=O)Nc2ccc(-n3cnnn3)cc2)cc1 (centres undefined)	2%	-16%	-1%	9%	8%	-1%	.	.	.	.	.
COc1ccc(C(=O)c2ccc(Br)cc2)cc1	-11%	1.2µM*	?	30%	-14%	1%	43%	0%	2%	-17%	7%
Clc1ccc(-c2cnnc(-c3ccccn3)n2)cc1	.	?	.	.	.	21µM*	.	.	.	.	-1%
Cc1ccc(S(=O)(=O)c2cn(C)c3cc(N4CCCCCC4)c(F)cc3c2=O)cc1	4%	.	.	.	.	.	.	.	.	.	.
Cn1c(N)c(C(=O)COC(=O)c2cc(-c3ccccc3)nc3ccccc23)c(=O)n(C)c1=O	.	.	.	.	-4%	.	.	.	.	.	.
O=C(NC(=S)NCCC1=CCCCC1)c1ccc(Br)o1	?	?	?	21%	26%	12%	.	.	.	.	.
